# Data: PubChem BioAssay (NCATS)
# Unmarked numbers belong to inactive results. Results filed as inconclusive are left out. A call without a number means that no potency is given here. Activity calls are given as the source filed them. Unless noted, calls come from the whole dose curve; as a rule, active = well fitted curve in the direction sought with a large enough effect; inconclusive = small, poorly fitted or top-dose-only effect, or another doubt; inactive = no such curve, though single readings can be large; an effect the other way counts as inactive or inconclusive.
# Key:
# [1] = Confirmation and Secondary Assay for Modulators of Hemoglobin Beta Chain Splicing at IVS2 654 locus (AID 910);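 note: HeLa cells stably carrying EGFP split by mutant beta-globin IVS2-654 intron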
# Summary of the method: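 HeLa cells stably expressing EGFP interrupted by β-globin IVS2-654 intron, seeded overnight in Opti-MEM/2% FCS, then treated 2 days at 37 °C. Restored splicing read as total peak GFP intensity per well by laser scanning cytometry (488 nm excitation, 500–520 nm emission); 500 nM antisense PNA as control.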
# [2] = Confirmation and Secondary Assay for Modulators of Hemoglobin Beta Chain Splicing at IVS2 705 locus (AID 930);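 note: HeLa cells stably expressing the EGFP-705 splicing reporter; GFP fluorescence per well restored by corrected splicing of the IVS2-705 intron in EGFP; series mostly up to about 46 µM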
# Summary of the method: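 Read-out: total peak GFP fluorescence per well (488 nm excitation, 500-520 nm emission) by laser-scanning cytometry. Cells: HeLa EGFP-705 splicing reporter, 2 days compound exposure in Optimem/2% FCS.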
# [3] = target: Ubiquitin carboxyl-terminal hydrolase 1 (Homo sapiens) (UniProt O94782); experiment: Inhibitors of USP1/UAF1: Pilot qHTS (AID 504865);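 note: rhodamine fluorescence freed from ubiquitin-rhodamine substrate followed over time; top concentration of the series differs between compounds; nearly all actives have a fitted effect of over 35% in size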
# Summary of the method: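 Enzyme-free wells gave the negative control, while test wells held 1nM USP1/UAF1 preincubated with compound for 15 min at room temperature. Ub-Rho at 150nM final started the reaction, and fluorescence at 480/540 nm was recorded kinetically.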
# [4] = test system: Zika virus NS2B-NS3 protease; experiment: Primary screen GU AMC qHTS for Zika virus inhibitors (AID 1347154); note: nearly all actives have a fitted effect of over 70% in size; note: potency is the fitted concentration of half-maximal effect
# Summary of the method: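 Unlinked Zika NS2B hydrophilic domain–NS3 protease complex at 25 nM in 10 mM Tris-HCl pH 8.0, 0.01% Tween 20, with an AMC peptide substrate. Fluorescence change (340/450 nm) over 15 min at room temperature, normalized to controls, fitted to 4-parameter Hill.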
# [5] = target: Cytochrome P450 2D6 (Homo sapiens) (UniProt P10635); experiment: Cytochrome P450 family 2 subfamily D member 6 (CYP2D6) small molecule antagonists: luciferase biochemical (cell-free) qHTS assay (AID 1645840; active = well fitted curve in the direction sought with a large enough effect in the repeat runs; an effect the other way counts as inactive or inconclusive; note: series mostly up to about 57 µM; nearly all actives have a fitted effect of over 55% in size)
# Summary of the method: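 P450-Glo CYP2D6 system: proluciferin substrate converted by enzyme to luciferin, read by luminescence proportional to activity. Enzyme-substrate mix with compound 10 min at room temperature, then NADPH regeneration 1 h before detection reagent.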
# [6] = target: Cytochrome P450 3A4 (Homo sapiens) (UniProt P08684); experiment: Cytochrome P450 family 3 subfamily A member 4 (CYP3A4) small molecule antagonists: luciferase qHTS assay (AID 1645841; active = well fitted curve in the direction sought with a large enough effect in the repeat runs; an effect the other way counts as inactive or inconclusive; note: nearly all actives have a fitted effect of over 45% in size)
# Summary of the method: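 P450-Glo CYP3A4 enzyme with proluciferin substrate preincubated 10 min with compound at room temperature, then NADPH regeneration 1 h. Luciferin detection reagent added for 20 min; luminescence recorded. Ketoconazole positive control.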
# [7] = NCATS anti-infectives library activity on HEK293 viability as a counter-qHTS vs the C. elegans viability qHTS (AID 1745854);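 note: HEK293 cells exposed to compounds for 24 hr before the viability read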
# Summary of the method: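 Counter-screen for cytotoxicity: HEK293, 24 hr, 37C, compounds up to 41.7 uM final (a dilution series, 1:5). Readout CellTiter-Glo luminescence, 10 min RT. Digitonin control, 83.3 uM final.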
# [8] = target: Cytochrome P450 1A2 (Homo sapiens) (UniProt P05177); experiment: p450-cyp1a2 (AID 410; calls by dose curve; note: potency is the fitted concentration of half-maximal effect)
# Summary of the method: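 O-Demethylation of luciferin 6' methyl ether by human CYP1A2 is monitored as luciferase luminescence. Substrate sits at Km (100uM); enzyme is 20nM. Values are scaled to 57 uM furafylline as maximal inhibition.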
# [9] = target: Glucocorticoid receptor (Homo sapiens) (UniProt P04150); experiment: GR-GFP Redistribution (AID 450;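 active = compounds whose dose series gives a full or clear partial fitted curve of increased nuclear translocation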; note: potency is the fitted concentration of half-maximal effect); conditions: U2OS GR-GFP nuclear translocation, laser cytometry, 2 h
# [10] = target: Glucocorticoid receptor (Homo sapiens) (UniProt P04150); experiment: GR-EFC Redistribution (AID 451; calls by dose curve; note: potency is the fitted concentration of half-maximal effect); conditions: CHO-K1 GR-EFC translocation, beta-gal luminescence, 2 h
# Summary of the method: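 CHO-K1 cells expressing nuclear EA and GR-ED fragments of b-gal; compounds titrated up to 46 uM final, 2 h at 37 C. GR nuclear translocation read as complemented b-gal luminescence after 1 h RT detection.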
# [11] = target: 3',5'-cyclic-AMP phosphodiesterase 4B (Homo sapiens) (UniProt Q07343); experiment: qHTS Assay for Inhibitors of PDE-IV (AID 607; active = well fitted activation curve with a large enough effect in the main read-out, with a control signal flat, not every such curve was filed as active)
# Summary of the method: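 Cell-based read-out of cAMP via a modified cyclic nucleotide-gated channel and membrane potential dye (535/590 nm) in HEK293 cells expressing PDE4 endogenously. Compounds tested up to 22.9 uM final; 100 uM RO 20-1724 reference.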
# [12] = target: Cytochrome P450 2C9 (Homo sapiens) (UniProt P11712); experiment: qHTS Assay for Inhibitors and Substrates of Cytochrome P450 2C9 (AID 883); note: nearly all actives have a fitted effect of over 60% in size
# Summary of the method: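 10nM CYP2C9 + 100uM Luciferin-H (=KM), 25mM KPO4; cpd 10 min 37C; NADPH regen, 60 min 37C; stop/detect with P450 Glo-Buffer 20 min; luminescence. Norm. to 57uM sulphaphenazole as full inhibition.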
# [13] = target: Cytochrome P450 3A4 (Homo sapiens) (UniProt P08684); experiment: qHTS Assay for Activators of Cytochrome P450 3A4 (AID 885); note: nearly all actives have a fitted effect of over 65% in size
# Summary of the method: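 Luminescent readout of luciferin formed from 25 uM Luciferin-PPXE (KM level) by 20 nM CYP3A4 in 200 mM KPO4, with 60 min NADPH-driven reaction at room temperature after 10 min compound exposure. Ketoconazole (57 uM) defined 100% inhibition.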
# [14] = target: DNA dC->dU-editing enzyme APOBEC-3G (Homo sapiens) (UniProt Q9HC16); experiment: qHTS for inhibitors of Vif-A3G interactions: Validation (AID 588379)
# Summary of the method: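 Yellow fluorescence (Ex 488, Em 500-530) of Vif-coexpressing HeLa A3G-eYFP cells, scanned by Acumen cytometer, reports blocked A3G degradation. Cells plated at 700/well overnight at 37 deg C before compound addition, then a further overnight compound incubation at 37 deg C.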
# [15] = target: Mitogen-activated protein kinase 10 (Mus musculus) (UniProt Q61831); experiment: JNK3 AlphaScreen Assay (AID 530; active = well fitted curve in either direction with a large enough effect, not every such curve was filed as active;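 note: kinase came from lysate of stimulated human HepG2 cells; signal reports phosphorylation of biotinylated GST-cJun 1-79 at Ser73 with 10 µM ATP; series mostly up to about 57 µM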)
# Summary of the method: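 Activity was read by AlphaScreen after JNK3-containing HepG2 lysate (cytokine pre-activated) phosphorylated biotinylated GST-cJun with 10 uM ATP at room temperature. Phospho-Ser73 cJun antibody with Protein-A acceptor beads provided detection.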
# Cytochrome P450 3A4 (Homo sapiens), sequence (P08684 whole entry, looked up): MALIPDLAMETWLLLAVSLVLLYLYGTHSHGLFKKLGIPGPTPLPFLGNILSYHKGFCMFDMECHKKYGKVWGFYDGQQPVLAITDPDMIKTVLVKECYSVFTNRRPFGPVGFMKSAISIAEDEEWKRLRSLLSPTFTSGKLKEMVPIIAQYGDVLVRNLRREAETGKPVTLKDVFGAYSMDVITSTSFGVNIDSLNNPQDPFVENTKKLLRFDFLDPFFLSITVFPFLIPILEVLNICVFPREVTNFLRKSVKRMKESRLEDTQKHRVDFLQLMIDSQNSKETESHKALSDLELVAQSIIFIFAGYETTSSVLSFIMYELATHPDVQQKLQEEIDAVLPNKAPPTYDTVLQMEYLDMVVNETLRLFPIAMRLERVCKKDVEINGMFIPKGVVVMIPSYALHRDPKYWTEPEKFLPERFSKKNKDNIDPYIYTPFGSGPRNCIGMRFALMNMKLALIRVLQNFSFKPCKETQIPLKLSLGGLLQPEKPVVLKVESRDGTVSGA
# Glucocorticoid receptor (Homo sapiens), sequence (P04150 whole entry, looked up, the tested form may be a part): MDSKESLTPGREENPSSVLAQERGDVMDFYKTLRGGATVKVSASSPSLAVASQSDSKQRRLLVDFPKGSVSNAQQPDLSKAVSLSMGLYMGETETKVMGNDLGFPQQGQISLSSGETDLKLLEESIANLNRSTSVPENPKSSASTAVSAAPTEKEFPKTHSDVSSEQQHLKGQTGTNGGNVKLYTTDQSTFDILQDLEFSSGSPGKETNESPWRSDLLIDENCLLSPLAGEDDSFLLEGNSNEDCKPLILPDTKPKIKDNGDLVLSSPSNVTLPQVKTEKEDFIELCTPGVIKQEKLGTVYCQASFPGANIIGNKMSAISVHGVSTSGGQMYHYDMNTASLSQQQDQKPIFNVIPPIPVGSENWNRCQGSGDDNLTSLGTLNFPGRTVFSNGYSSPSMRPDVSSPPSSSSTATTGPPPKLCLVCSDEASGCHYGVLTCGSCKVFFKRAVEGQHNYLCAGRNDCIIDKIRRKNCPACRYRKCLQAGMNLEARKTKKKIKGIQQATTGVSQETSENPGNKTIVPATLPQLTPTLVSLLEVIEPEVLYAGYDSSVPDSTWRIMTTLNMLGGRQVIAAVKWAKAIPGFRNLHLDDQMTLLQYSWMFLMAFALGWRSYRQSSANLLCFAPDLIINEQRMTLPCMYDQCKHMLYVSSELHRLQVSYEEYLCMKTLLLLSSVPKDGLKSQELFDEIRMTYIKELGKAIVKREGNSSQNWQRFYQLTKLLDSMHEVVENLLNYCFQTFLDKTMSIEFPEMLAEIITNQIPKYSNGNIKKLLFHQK
# 3',5'-cyclic-AMP phosphodiesterase 4B (Homo sapiens), sequence (Q07343 whole entry, looked up): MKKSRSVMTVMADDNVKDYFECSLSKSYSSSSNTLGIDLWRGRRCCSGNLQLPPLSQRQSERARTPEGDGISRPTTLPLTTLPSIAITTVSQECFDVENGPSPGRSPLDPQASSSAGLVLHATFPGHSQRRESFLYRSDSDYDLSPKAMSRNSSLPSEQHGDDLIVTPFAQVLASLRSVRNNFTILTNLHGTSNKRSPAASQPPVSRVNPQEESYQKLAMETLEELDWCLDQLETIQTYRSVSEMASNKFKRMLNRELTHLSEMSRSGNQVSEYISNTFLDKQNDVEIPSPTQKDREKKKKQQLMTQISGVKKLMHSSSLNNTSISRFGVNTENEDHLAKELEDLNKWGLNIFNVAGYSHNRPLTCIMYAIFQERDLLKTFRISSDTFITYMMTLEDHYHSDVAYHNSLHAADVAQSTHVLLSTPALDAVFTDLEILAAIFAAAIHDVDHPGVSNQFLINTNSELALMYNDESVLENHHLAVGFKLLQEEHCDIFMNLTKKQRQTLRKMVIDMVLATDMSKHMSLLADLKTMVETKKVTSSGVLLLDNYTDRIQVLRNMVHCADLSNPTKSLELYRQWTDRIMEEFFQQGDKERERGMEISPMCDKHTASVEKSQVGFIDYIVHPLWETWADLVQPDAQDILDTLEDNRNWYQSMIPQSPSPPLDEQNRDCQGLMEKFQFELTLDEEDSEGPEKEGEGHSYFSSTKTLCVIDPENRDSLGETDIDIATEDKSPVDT
# Ubiquitin carboxyl-terminal hydrolase 1 (Homo sapiens), sequence (O94782 whole entry, looked up): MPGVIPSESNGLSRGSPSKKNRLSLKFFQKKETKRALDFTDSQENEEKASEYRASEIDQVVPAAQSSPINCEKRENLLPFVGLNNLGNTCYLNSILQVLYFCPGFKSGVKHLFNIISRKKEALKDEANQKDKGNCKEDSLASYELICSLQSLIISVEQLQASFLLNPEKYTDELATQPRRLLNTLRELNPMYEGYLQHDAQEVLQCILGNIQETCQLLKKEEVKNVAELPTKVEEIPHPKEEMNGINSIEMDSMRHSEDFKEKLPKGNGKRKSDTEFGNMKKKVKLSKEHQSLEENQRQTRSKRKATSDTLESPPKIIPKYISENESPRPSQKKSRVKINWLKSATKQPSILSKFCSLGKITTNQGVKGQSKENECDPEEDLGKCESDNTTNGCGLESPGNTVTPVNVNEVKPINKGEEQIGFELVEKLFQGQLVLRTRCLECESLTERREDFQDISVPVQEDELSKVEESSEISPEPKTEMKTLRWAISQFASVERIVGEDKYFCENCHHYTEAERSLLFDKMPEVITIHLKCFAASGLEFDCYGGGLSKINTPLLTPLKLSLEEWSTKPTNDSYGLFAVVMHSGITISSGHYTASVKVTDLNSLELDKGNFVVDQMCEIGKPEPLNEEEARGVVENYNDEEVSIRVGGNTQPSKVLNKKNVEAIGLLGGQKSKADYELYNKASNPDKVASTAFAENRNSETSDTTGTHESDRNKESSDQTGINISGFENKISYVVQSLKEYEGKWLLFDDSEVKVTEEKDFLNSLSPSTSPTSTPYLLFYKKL
# DNA dC->dU-editing enzyme APOBEC-3G (Homo sapiens), sequence (Q9HC16 whole entry, looked up): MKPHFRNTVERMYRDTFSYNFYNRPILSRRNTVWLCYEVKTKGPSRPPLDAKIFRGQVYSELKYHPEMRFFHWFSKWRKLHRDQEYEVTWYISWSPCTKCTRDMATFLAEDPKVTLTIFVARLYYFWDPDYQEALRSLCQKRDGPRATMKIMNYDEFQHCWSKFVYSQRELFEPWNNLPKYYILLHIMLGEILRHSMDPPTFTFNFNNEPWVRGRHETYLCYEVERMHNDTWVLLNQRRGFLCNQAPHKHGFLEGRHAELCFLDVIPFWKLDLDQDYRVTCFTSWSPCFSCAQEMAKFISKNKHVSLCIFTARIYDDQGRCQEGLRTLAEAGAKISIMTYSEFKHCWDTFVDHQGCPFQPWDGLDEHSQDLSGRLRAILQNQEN
# Cytochrome P450 1A2 (Homo sapiens), sequence (P05177 whole entry, looked up): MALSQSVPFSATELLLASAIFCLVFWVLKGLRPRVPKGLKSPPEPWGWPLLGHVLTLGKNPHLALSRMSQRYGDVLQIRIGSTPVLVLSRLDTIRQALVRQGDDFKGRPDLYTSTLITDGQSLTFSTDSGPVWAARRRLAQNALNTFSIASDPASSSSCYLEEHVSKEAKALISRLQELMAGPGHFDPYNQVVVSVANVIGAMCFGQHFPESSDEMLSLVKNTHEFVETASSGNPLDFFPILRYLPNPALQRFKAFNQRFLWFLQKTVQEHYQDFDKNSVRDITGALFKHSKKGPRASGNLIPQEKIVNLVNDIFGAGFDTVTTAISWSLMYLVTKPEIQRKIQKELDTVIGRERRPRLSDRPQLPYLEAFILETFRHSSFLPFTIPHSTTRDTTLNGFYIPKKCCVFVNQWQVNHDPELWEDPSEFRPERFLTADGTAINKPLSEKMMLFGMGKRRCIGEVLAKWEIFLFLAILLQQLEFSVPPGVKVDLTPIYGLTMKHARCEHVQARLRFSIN
# Cytochrome P450 2C9 (Homo sapiens), sequence (P11712 whole entry, looked up): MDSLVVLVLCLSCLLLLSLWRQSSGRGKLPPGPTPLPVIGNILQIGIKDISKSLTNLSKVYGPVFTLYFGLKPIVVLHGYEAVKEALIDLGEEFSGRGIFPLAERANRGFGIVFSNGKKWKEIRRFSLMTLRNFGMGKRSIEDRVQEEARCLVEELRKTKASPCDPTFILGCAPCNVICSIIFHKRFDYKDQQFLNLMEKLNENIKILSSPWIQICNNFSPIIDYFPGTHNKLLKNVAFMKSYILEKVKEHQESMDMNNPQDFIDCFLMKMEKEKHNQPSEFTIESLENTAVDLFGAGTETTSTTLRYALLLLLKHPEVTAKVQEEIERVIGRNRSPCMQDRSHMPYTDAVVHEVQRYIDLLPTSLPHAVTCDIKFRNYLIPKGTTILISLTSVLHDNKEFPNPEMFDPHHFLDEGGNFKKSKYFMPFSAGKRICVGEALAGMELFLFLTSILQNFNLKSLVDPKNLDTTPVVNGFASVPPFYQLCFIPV
# Cytochrome P450 2D6 (Homo sapiens), sequence (P10635 whole entry, looked up): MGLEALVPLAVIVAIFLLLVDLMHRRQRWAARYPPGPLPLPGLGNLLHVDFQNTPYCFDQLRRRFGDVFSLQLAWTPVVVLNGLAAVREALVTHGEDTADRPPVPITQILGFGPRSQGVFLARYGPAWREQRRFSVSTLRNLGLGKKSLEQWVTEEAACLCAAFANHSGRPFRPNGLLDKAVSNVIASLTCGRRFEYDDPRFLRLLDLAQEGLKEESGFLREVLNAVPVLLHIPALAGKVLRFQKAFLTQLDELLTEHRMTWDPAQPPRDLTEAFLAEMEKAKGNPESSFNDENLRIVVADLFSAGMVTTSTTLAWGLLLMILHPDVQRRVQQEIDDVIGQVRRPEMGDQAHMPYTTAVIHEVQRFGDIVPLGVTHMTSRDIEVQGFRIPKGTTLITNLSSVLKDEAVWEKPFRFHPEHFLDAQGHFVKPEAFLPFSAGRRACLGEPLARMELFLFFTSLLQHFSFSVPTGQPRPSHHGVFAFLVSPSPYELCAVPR
Compound,outcome [1],outcome [2],Potency [3],Potency [4],Potency [5],outcome [6],outcome [7],Potency [8],Potency [9],Potency [10],Potency [11],Potency [12],Potency [13],Potency [14],Potency [15]
CC(C)c1cccc(O)c(=O)c1,inactive,inactive,inactive,inactive,inactive,inactive,inactive,,,,,,,,
COc1ccccc1N1CCN(C[C@@H]2CN3C(=O)N(C)c4ccccc4C3=N2)CC1,,,inactive,inactive,,,,31.6 µM (active),> 46 µM,> 46 µM,inactive,inactive,inactive,inactive,
COc1cc(OC)c2cc(-c3ccncc3)cnc2c1,,,,21.2 µM (active),,,,0.2 µM (active),> 46 µM,> 46 µM,inactive,,inactive,inactive,inactive
